About 83,000 compounds went through this panel and 20% of them were active in at least one assay; those are over-represented in the sample as a whole.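 Testing used 96-well plates and a 48-hour single-concentration exposure. Example: -40 means 40% of the starting cells died.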 Active and inactive are the calls of the source. Rule for the calls: active = growth percent below 10; inactive = the rest.
Columns and labels:
Assay in all cases: NCI-60 one-dose screen, 48 h (100 = growth as untreated, 0 = no growth, -100 = all killed)
Details in all cases: 10 µM unless noted
HCT-15 colon = test system: HCT-15 colon
HT29 colon = test system: HT29 colon
SNB-75 CNS = test system: SNB-75 CNS
SNB-19 CNS = test system: SNB-19 CNS
U251 CNS = test system: U251 CNS
PC-3 prostate = test system: PC-3 prostate
UACC-62 melanoma = test system: UACC-62 melanoma
LOX IMVI melanoma = test system: LOX IMVI melanoma
SK-MEL-28 melanoma = test system: SK-MEL-28 melanoma
SK-MEL-2 melanoma = test system: SK-MEL-2 melanoma
EKVX NSCLC = test system: EKVX NSCLC
UO-31 renal = test system: UO-31 renal
TK-10 renal = test system: TK-10 renal
ACHN renal = test system: ACHN renal
CAKI-1 renal = test system: CAKI-1 renal
CCRF-CEM leukemia = test system: CCRF-CEM leukemia
MOLT-4 leukemia = test system: MOLT-4 leukemia
SN12C renal = test system: SN12C renal
A498 renal = test system: A498 renal

Measured: growth

COc1cccc(/C=C2\Oc3cc(OCCN4CCCC4)ccc3C2=O)c1
inactive: HCT-15 colon 67% | HT29 colon 35.2% | SNB-75 CNS 87.3% | SNB-19 CNS 102% | U251 CNS 92.1% | PC-3 prostate 83.6% | UACC-62 melanoma 106% | LOX IMVI melanoma 76.1% | SK-MEL-28 melanoma 102% | SK-MEL-2 melanoma 102% | EKVX NSCLC 89.3% | UO-31 renal 80.8% | TK-10 renal 89.3% | ACHN renal 104% | CAKI-1 renal 98.5% | CCRF-CEM leukemia 71.6% | MOLT-4 leukemia 88.9%

CC(=O)NCC1c2c(n(C)c3c(Cl)c(Cl)ccc23)C(=O)NC1(C)C (centres undefined)
inactive: HCT-15 colon 102% | HT29 colon 108% | SNB-75 CNS 87.7% | SNB-19 CNS 102% | U251 CNS 94.7% | PC-3 prostate 91% | UACC-62 melanoma 94.4% | LOX IMVI melanoma 95% | SK-MEL-28 melanoma 111% | EKVX NSCLC 90.7% | SN12C renal 85.5% | UO-31 renal 84.6% | TK-10 renal 89.5% | ACHN renal 95.1% | CAKI-1 renal 77.4% | A498 renal 93% | CCRF-CEM leukemia 107% | MOLT-4 leukemia 84.9%

Clc1ccc2c(NCCCCNc3nc(N4CCOCC4)nc4ccccc34)ccnc2c1
active: HT29 colon -26.4% | U251 CNS -59.6% | LOX IMVI melanoma -66.6% | SN12C renal -8.57% | UO-31 renal -89.7% | TK-10 renal -63.1% | ACHN renal -67.5% | CCRF-CEM leukemia -21.7%
inactive: HCT-15 colon 22.9% | SNB-75 CNS 79% | SNB-19 CNS 14.7% | PC-3 prostate 38.9% | UACC-62 melanoma 99.1% | SK-MEL-28 melanoma 119% | SK-MEL-2 melanoma 103% | EKVX NSCLC 45.2% | MOLT-4 leukemia 17.6%

Nc1n[nH]c2ccc([C@@H]3Nc4ccc5cn[nH]c5c4[C@H]4C5CCC(C5)[C@@H]34)cc12 (some centres undefined)
inactive: HCT-15 colon 15% | HT29 colon 13.1% | SNB-19 CNS 31.4% | U251 CNS 23% | PC-3 prostate 16.4% | UACC-62 melanoma 39.4% | LOX IMVI melanoma 31.9% | SK-MEL-28 melanoma 61% | EKVX NSCLC 48.7% | SN12C renal 43.9% | UO-31 renal 38.9% | TK-10 renal 74.3% | ACHN renal 39.2% | CAKI-1 renal 33.2% | CCRF-CEM leukemia 15.6% | MOLT-4 leukemia 20.8%
active: SNB-75 CNS -12.5%

COc1cc2c(cc1-c1c(C)noc1C)ncc1nc(-c3ccccn3)n([C@H](C)COC(F)F)c12
inactive: HCT-15 colon 23.2% | HT29 colon 24.2% | SNB-75 CNS 34% | SNB-19 CNS 60.2% | U251 CNS 48.8% | PC-3 prostate 34% | UACC-62 melanoma 23.9% | LOX IMVI melanoma 20.9% | SK-MEL-28 melanoma 67.3% | SK-MEL-2 melanoma 76.3% | EKVX NSCLC 59% | UO-31 renal 18.8% | TK-10 renal 33% | ACHN renal 40.1% | CAKI-1 renal 34.2% | CCRF-CEM leukemia 41% | MOLT-4 leukemia 44.4%
active: A498 renal -12.2%

CC(C)(C)c1cc(/C=N\NC(=O)/C=C/C=C/c2ccc3c(c2)OCO3)c(O)c(C(C)(C)C)c1
inactive: HCT-15 colon 63.7% | HT29 colon 92% | SNB-75 CNS 31.9% | SNB-19 CNS 85.5% | U251 CNS 84% | PC-3 prostate 69.1% | UACC-62 melanoma 71.5% | LOX IMVI melanoma 61.7% | SK-MEL-28 melanoma 85.8% | SK-MEL-2 melanoma 89% | EKVX NSCLC 75% | UO-31 renal 55.1% | TK-10 renal 96% | ACHN renal 75.9% | CAKI-1 renal 71.9% | CCRF-CEM leukemia 55.7% | MOLT-4 leukemia 74.7%

Nc1nc2ccc3[nH]ncc3c2c2c1CCCC2
active: HCT-15 colon 3.93% | HT29 colon 5.02% | SNB-75 CNS -46.9% | SNB-19 CNS 8.98% | U251 CNS 8.3% | PC-3 prostate 3.35% | LOX IMVI melanoma -9.24% | SK-MEL-28 melanoma 9.47% | EKVX NSCLC -4.32% | UO-31 renal 5.99% | TK-10 renal 4.7% | ACHN renal 3.71% | CAKI-1 renal 6.67% | CCRF-CEM leukemia 0.983% | MOLT-4 leukemia -2.01%
inactive: UACC-62 melanoma 10.9% | SN12C renal 11.3%

Cc1ccc2oc(=O)cc(C3c4ccc([nH]4)C(c4cc(=O)oc5ccc(C)cc45)c4ccc([nH]4)C(c4cc(=O)oc5ccc(C)cc45)c4ccc([nH]4)C(c4cc(=O)oc5ccc(C)cc45)c4ccc3[nH]4)c2c1 (centres undefined)
active: HCT-15 colon -46.9% | HT29 colon -75.7% | SNB-75 CNS -42% | SNB-19 CNS -29.6% | U251 CNS -80.7% | PC-3 prostate -27.2% | UACC-62 melanoma -57% | LOX IMVI melanoma -70.6% | SK-MEL-28 melanoma -53.2% | SK-MEL-2 melanoma -73.1% | EKVX NSCLC -19.3% | UO-31 renal -24.7% | TK-10 renal -22.2% | ACHN renal -18.6% | CAKI-1 renal -13.6% | A498 renal -81.1% | CCRF-CEM leukemia -18% | MOLT-4 leukemia -22.4%

CCCn1c(=O)[nH]c(N)c([C@H]2c3ccccc3Oc3[nH]c(=O)n(CCC)c(=O)c32)c1=O
inactive: HCT-15 colon 48.9% | HT29 colon 85.3% | SNB-75 CNS 82.9% | SNB-19 CNS 97.8% | U251 CNS 81.8% | PC-3 prostate 107% | UACC-62 melanoma 80.6% | LOX IMVI melanoma 64.8% | SK-MEL-28 melanoma 73% | SK-MEL-2 melanoma 92% | EKVX NSCLC 93.2% | UO-31 renal 78.8% | TK-10 renal 79% | ACHN renal 73.6% | CAKI-1 renal 86.1% | A498 renal 92.9% | CCRF-CEM leukemia 14.3% | MOLT-4 leukemia 39.5%

COc1cccc(NC(=O)c2sc3nc(C)c(C(C)=O)cc3c2N)c1
inactive: HCT-15 colon 35.9% | HT29 colon 38.7% | SNB-75 CNS 22.7% | SNB-19 CNS 40.2% | U251 CNS 33.7% | PC-3 prostate 47.8% | UACC-62 melanoma 26.7% | LOX IMVI melanoma 47.2% | SK-MEL-28 melanoma 71% | SK-MEL-2 melanoma 24.5% | EKVX NSCLC 56.4% | SN12C renal 55.9% | UO-31 renal 75.2% | TK-10 renal 55.7% | ACHN renal 63.3% | CCRF-CEM leukemia 51.6% | MOLT-4 leukemia 44.9%

O=C1Nc2c(ccc(Cl)c2Cl)/C1=C\c1ccc(C(F)(F)F)cc1
inactive: HCT-15 colon 81.9% | HT29 colon 74.4% | SNB-75 CNS 73.4% | SNB-19 CNS 81.6% | U251 CNS 74.2% | PC-3 prostate 62.5% | UACC-62 melanoma 61.9% | LOX IMVI melanoma 67% | SK-MEL-28 melanoma 97.4% | SK-MEL-2 melanoma 91.4% | EKVX NSCLC 55.2% | UO-31 renal 57.9% | TK-10 renal 96.4% | ACHN renal 86.5% | CAKI-1 renal 65.9% | MOLT-4 leukemia 44.3%
active: CCRF-CEM leukemia 6.78%

O=C1c2cc3c(cc2-c2c1c1ccc(F)cc1c(=O)n2C[C@H](O)[C@@H](O)[C@H](O)CO)OCO3
inactive: EKVX NSCLC 13%
active: HCT-15 colon 5.37% | HT29 colon -2.72% | SNB-75 CNS -38.4% | SNB-19 CNS 4.38% | U251 CNS -19.1% | PC-3 prostate 7.25% | UACC-62 melanoma -55.5% | LOX IMVI melanoma -30.4% | SK-MEL-28 melanoma -37.6% | SK-MEL-2 melanoma -27.2% | UO-31 renal -21.3% | TK-10 renal -0.938% | ACHN renal -42.9% | CAKI-1 renal -7.09% | A498 renal -78.8% | CCRF-CEM leukemia 5.88% | MOLT-4 leukemia -6.28%

O=C1/C(=C(/c2ccccc2)N2CCOCC2)Cc2ccccc21
active: HCT-15 colon -25.9% | HT29 colon 8.82% | U251 CNS 9.15% | LOX IMVI melanoma -58.3% | SK-MEL-28 melanoma -28.9% | UO-31 renal -47.8% | TK-10 renal -16.7% | ACHN renal -39.6% | CAKI-1 renal -43.5%
inactive: SNB-75 CNS 50.3% | SNB-19 CNS 78.1% | PC-3 prostate 12.2% | UACC-62 melanoma 48.6% | SK-MEL-2 melanoma 90.4% | EKVX NSCLC 38% | A498 renal 51.4% | CCRF-CEM leukemia 22.6% | MOLT-4 leukemia 22.7%

O=C(O)c1c(=O)cccc2ssc12
inactive: SNB-75 CNS 26.9% | UACC-62 melanoma 14.3% | SK-MEL-28 melanoma 10.8% | SK-MEL-2 melanoma 11.6% | EKVX NSCLC 11% | UO-31 renal 21.7% | CAKI-1 renal 68.5%
active: HCT-15 colon 4.16% | HT29 colon -48.6% | SNB-19 CNS -74.4% | U251 CNS -91.9% | PC-3 prostate -19.3% | LOX IMVI melanoma 1.04% | TK-10 renal 4.78% | ACHN renal 3.95% | A498 renal -76.8% | CCRF-CEM leukemia 4.61% | MOLT-4 leukemia -23.3%

CC1=CC(=NN=c2cc(C)n([O-])c(C)c2)C=C(C)[N+]1=O
inactive: HCT-15 colon 94.4% | HT29 colon 74.6% | SNB-75 CNS 64.7% | SNB-19 CNS 103% | U251 CNS 91.2% | PC-3 prostate 91.9% | UACC-62 melanoma 80.3% | LOX IMVI melanoma 41.7% | SK-MEL-28 melanoma 80.8% | SK-MEL-2 melanoma 84.7% | EKVX NSCLC 110% | UO-31 renal 85.7% | TK-10 renal 85.8% | ACHN renal 110% | CAKI-1 renal 98.2% | A498 renal 124% | CCRF-CEM leukemia 91.7% | MOLT-4 leukemia 81.7%

CCCOc1cc2ccccc2cc1C(=O)Nc1nc(N)c2c(ccc3nccc32)[nH]1
active: HCT-15 colon -44.7% | HT29 colon -63.3% | SNB-75 CNS -90.3% | SNB-19 CNS -76.4% | U251 CNS -83.5% | PC-3 prostate -27.9% | UACC-62 melanoma -81% | LOX IMVI melanoma -73.7% | SK-MEL-28 melanoma -84.9% | SK-MEL-2 melanoma -49.6% | EKVX NSCLC -73.7% | UO-31 renal -65% | TK-10 renal -37.3% | ACHN renal -80.9% | CAKI-1 renal -46.7% | A498 renal -87.6% | CCRF-CEM leukemia -13% | MOLT-4 leukemia -40.9%

COc1cc(C(=O)Oc2ccccc2OC(=O)c2cc(OC)c(OC)c(OC)c2)cc(OC)c1OC
inactive: HCT-15 colon 99.4% | HT29 colon 110% | SNB-75 CNS 95.3% | SNB-19 CNS 97% | U251 CNS 104% | PC-3 prostate 88.8% | UACC-62 melanoma 103% | LOX IMVI melanoma 94.9% | SK-MEL-28 melanoma 120% | EKVX NSCLC 95.7% | SN12C renal 98.4% | UO-31 renal 84.5% | TK-10 renal 98.4% | ACHN renal 93.9% | CAKI-1 renal 91.6% | A498 renal 108% | CCRF-CEM leukemia 97.2% | MOLT-4 leukemia 114%
